# PubChem BioAssay
# For part of these data: Entries with a potency or affinity are not part of this list. The source made the active and inactive calls. Unless noted, no rule for the calls is given here.
# Key:
# [1] = antimalarial activity against Dd2 strain (AID 2302;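 active = growth inhibition above 50% at the single 2 µM test dose, taken to imply half-maximal potency below 2 µM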;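 also: 0% = DMSO untreated growth and 100% = chloroquine plus artemisinin killed control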); settings: P. falciparum Dd2 in RBCs, LDH growth readout, 72 h; at 2 µM; stronger effect = higher value
# [2] = human hepatoma cell viability loss – ATP luminescence, cytotoxicity control for P. falciparum antimalarial project, primary screen (AID 2303;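 active = inhibition above 50%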;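 also: 0% = DMSO wells and 100% = digitonin-killed cells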); settings: HepG2 viability, 24-48 h, at 10 µM, stronger effect = higher value
# [3] = target: L-lactate dehydrogenase (Plasmodium falciparum (isolate CDC / Honduras)) (UniProt Q27743); assay: PfLDH activity inhibition – cell lysate, 3D7 strain, counter-screen for P. falciparum growth inhibition project (AID 2304);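 also: 0% = vehicle and 100% = reference inhibitor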; settings: P. falciparum 3D7 crude extract, LDH APAD/NBT absorbance; at 2 µM; stronger effect = higher value
# Chain of L-lactate dehydrogenase (Plasmodium falciparum (isolate CDC / Honduras)) (Q27743 whole entry, looked up): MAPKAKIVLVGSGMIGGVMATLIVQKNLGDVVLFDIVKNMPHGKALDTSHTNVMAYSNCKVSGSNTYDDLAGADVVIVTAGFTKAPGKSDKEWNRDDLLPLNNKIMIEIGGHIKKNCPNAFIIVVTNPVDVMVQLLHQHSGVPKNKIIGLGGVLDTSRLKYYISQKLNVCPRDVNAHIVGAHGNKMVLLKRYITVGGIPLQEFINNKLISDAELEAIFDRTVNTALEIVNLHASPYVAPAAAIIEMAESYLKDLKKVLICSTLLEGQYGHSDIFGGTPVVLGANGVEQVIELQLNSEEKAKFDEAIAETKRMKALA
# [4] = inhibition of 3D7 malaria parasite growth – strain 3D7 (AID 2306);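 also: 0% = DMSO wells and 100% = chloroquine plus artemisinin control wells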; settings: P. falciparum 3D7 erythrocytic growth, LDH absorbance, 72 h; at 2 µM; stronger effect = higher value
# [5] = target: Calcium-dependent protein kinase 1 (Plasmodium falciparum (isolate 3D7)) (UniProt P62344); assay: PfCDPK1 kinase inhibitors, biochemical, TCAMS library (AID 1159585; cut-off not given, nearly all actives have IC50 up to about 0.98 µM;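 also: inhibitors leave more ATP so luminescence rises with inhibition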); settings: recombinant PfCDPK1, Kinase-Glo ATP depletion luminescence
# Chain of Calcium-dependent protein kinase 1 (Plasmodium falciparum (isolate 3D7)) (P62344 whole entry, looked up): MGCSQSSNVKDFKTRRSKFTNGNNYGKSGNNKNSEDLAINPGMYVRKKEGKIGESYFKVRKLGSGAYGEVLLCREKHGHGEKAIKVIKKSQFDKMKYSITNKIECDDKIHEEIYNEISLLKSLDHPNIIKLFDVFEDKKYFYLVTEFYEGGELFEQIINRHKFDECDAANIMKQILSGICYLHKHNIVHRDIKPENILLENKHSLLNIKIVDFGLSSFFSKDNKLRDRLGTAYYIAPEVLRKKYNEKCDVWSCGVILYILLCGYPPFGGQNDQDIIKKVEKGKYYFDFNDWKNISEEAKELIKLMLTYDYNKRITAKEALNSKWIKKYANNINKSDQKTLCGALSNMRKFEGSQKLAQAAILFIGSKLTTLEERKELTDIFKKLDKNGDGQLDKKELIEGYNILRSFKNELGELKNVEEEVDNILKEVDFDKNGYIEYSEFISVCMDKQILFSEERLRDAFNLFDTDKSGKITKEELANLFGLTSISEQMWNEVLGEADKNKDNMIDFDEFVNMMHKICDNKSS
# [6] = target: Plasmodium falciparum protein kinase 6 (PK6, PF3D7_1337100) (UniProt Q8IDW1); assay: PfPK6 kinase inhibitors, biochemical, TCAMS library (AID 1159586); settings: recombinant PfPK6, Kinase-Glo ATP depletion luminescence
# Chain of Plasmodium falciparum protein kinase 6 (PK6, PF3D7_1337100) (Q8IDW1 1-305): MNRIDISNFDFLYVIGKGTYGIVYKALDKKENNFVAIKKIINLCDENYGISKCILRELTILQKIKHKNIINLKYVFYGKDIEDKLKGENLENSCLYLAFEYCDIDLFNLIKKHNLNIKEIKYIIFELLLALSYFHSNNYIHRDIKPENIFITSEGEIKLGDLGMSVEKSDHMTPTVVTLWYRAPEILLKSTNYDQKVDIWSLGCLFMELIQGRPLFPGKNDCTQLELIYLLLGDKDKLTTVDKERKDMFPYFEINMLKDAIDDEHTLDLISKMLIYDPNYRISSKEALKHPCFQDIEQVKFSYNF
# [7] = target: Protein kinase 7 (PK7), Plasmodium falciparum 3D7 (PF3D7_0213400) (UniProt Q7YTF7); assay: inhibition of Plasmodium PK7 catalytic activity – biochemical, TCAMS antimalarial set, Kinase-Glo luminescence (AID 1159587); settings: recombinant PfPK7, Kinase-Glo ATP depletion luminescence
# Chain of Protein kinase 7 (PK7), Plasmodium falciparum 3D7 (PF3D7_0213400) (Q7YTF7 1-343): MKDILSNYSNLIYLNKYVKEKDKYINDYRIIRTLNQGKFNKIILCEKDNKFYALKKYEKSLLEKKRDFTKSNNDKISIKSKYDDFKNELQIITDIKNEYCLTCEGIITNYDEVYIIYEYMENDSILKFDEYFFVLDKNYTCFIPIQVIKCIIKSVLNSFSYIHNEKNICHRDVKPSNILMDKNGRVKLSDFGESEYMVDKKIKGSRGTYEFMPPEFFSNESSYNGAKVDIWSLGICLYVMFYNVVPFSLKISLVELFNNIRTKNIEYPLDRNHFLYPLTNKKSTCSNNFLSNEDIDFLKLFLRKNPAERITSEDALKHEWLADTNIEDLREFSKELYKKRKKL
# [8] = target: Calcium-dependent protein kinase 4 (Plasmodium falciparum (isolate 3D7)) (UniProt Q8IBS5); assay: PfCDPK4 kinase inhibitors, biochemical, TCAMS library (AID 1159588; cut-off not given, nearly all actives have IC50 up to about 0.91 µM); settings: recombinant PfCDPK4, Kinase-Glo ATP depletion luminescence
# Chain of Calcium-dependent protein kinase 4 (Plasmodium falciparum (isolate 3D7)) (Q8IBS5 whole entry, looked up): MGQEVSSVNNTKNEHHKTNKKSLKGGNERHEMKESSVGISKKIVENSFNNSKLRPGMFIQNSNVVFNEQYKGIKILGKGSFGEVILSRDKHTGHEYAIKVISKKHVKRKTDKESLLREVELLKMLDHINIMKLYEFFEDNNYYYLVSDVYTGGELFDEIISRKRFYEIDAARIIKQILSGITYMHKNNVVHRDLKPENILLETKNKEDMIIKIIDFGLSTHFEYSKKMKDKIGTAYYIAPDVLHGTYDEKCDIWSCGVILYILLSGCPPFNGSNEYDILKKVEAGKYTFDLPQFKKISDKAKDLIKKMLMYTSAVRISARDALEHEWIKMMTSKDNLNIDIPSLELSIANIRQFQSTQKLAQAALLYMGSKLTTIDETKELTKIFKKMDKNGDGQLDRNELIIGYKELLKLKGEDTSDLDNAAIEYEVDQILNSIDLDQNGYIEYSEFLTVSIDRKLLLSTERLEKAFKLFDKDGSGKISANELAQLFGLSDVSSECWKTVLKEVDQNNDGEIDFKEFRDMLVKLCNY
Structure (SMILES),growth inhibition [1],inhibition [2],inhibition [3],growth inhibition [4],outcome [5],outcome [6],outcome [7],outcome [8]
Cc1ccc(NC(=O)c2cccc(CN3CCCN(Cc4cccc(O)c4)CC3)c2)cc1,3% (inactive),22% (inactive),1% (inactive),82% (active),inactive,inactive,inactive,inactive
CC1(C)[C@H]2CC[C@]1(C)CN(CC(O)Cn1c3ccccc3c3cc(I)ccc31)C2 (stereo partly drawn),82% (active),-7% (inactive),1% (inactive),94% (active),inactive,inactive,inactive,inactive
CC1(C)N=C(N)N=C(N)N1OCc1nc(N)nc(Nc2ccccc2)n1,-4% (inactive),3% (inactive),-2% (inactive),98% (active),inactive,inactive,inactive,inactive
CC(C)C[C@@H](/C=N/N1CCNC1=O)NC(=O)[C@H](CC(C)C)NC(=O)c1ccc(OCCN2CCOCC2)cc1,89% (active),21% (inactive),-4% (inactive),97% (active),inactive,inactive,inactive,inactive
CCN(CC)CCN(Cc1ccc(-c2ccc(C(F)(F)F)cc2)cc1)C(=O)Cn1cc(CCCCc2cccc(F)c2F)c(=O)c2ccccc21,22% (inactive),18% (inactive),-5% (inactive),90% (active),inactive,inactive,inactive,inactive
NC1=NC2(CCCCC2)N(OCC2CCCCC2)C(N)=N1,49% (inactive),70% (active),0% (inactive),96% (active),inactive,inactive,inactive,inactive
CCCCCCNC(=O)c1nn(CCN2CCC(N3CCCC3)CC2)cc1-c1ccc(Cl)c(Cl)c1,33% (inactive),31% (inactive),-2% (inactive),101% (active),inactive,inactive,inactive,inactive
O=C(Cn1c(CCc2cccc(F)c2F)nc(=O)c2cccnc21)N(Cc1ccc(-c2ccc(C(F)(F)F)cc2)cc1)C1CCN(C2CCSCC2)CC1,63% (active),49% (inactive),3% (inactive),101% (active),inactive,inactive,inactive,inactive
O=C(CNC1CCCCC1)Nc1cccc(C(=O)Nc2cccc(C(F)(F)F)c2)c1,80% (active),17% (inactive),-6% (inactive),93% (active),inactive,inactive,inactive,inactive
O=C(/C=C/c1ccc(Cl)c(Cl)c1)NCCCCCN1CCC(NC(=S)Nc2ccc(Cl)c(Cl)c2)CC1,65% (active),29% (inactive),2% (inactive),99% (active),inactive,inactive,inactive,inactive
COc1ccc2nccc(N3CCC(CCNCc4cc5c(cn4)OCCO5)CC3)c2c1,99% (active),26% (inactive),6% (inactive),100% (active),inactive,inactive,inactive,inactive
CC1(C)N=C(N)N=C(N)N1OCCCCCOc1ccccc1,97% (active),61% (active),4% (inactive),95% (active),inactive,inactive,inactive,inactive
CCCCCN1CCC(NC(=O)c2ccc(C(=O)Nc3ccc(C(C)C)cc3)cc2)C1 (stereo not drawn),17% (inactive),38% (inactive),2% (inactive),95% (active),inactive,inactive,inactive,inactive
O=C(/C=C/c1cccc(C(F)(F)F)c1)NCCCCCN1CCC(c2c[nH]c3ccccc23)CC1,14% (inactive),70% (active),0% (inactive),90% (active),inactive,inactive,inactive,inactive
O=C(c1ccc(-c2ccccn2)s1)N1CCc2cc3nccc(N4CCN5CCC[C@H]5C4)c3cc21,49% (inactive),-15% (inactive),-4% (inactive),96% (active),inactive,inactive,inactive,inactive
CC1(C)CCCN(c2ncc(-c3cccc(CNCc4ccccc4O)c3)cn2)C1,82% (active),35% (inactive),-4% (inactive),96% (active),inactive,inactive,inactive,inactive
CC1CC(C)CN(CCCNc2ccc(C(=O)Nc3ccc(C(F)(F)F)cc3)cc2[N+](=O)[O-])C1 (stereo not drawn),99% (active),31% (inactive),-2% (inactive),101% (active),inactive,inactive,inactive,inactive
O=C(Nc1ccc(-c2cccc(-c3nc4ccc(F)cc4[nH]3)c2)cc1)Nc1ccc(F)c(F)c1F,98% (active),70% (active),3% (inactive),100% (active),inactive,inactive,inactive,inactive

Structure (SMILES),growth inhibition [1],inhibition [2],inhibition [3],growth inhibition [4],outcome [5],outcome [6],outcome [7],outcome [8]
CCNCc1ccc(-c2cccc(-c3nc4ccccc4[nH]3)c2)cc1,18% (inactive),26% (inactive),4% (inactive),102% (active),inactive,inactive,inactive,inactive
CCOc1ccc2c(NN=Cc3cccc(OC)c3OC)cc(C)nc2c1,85% (active),4% (inactive),3% (inactive),102% (active),inactive,inactive,inactive,inactive
CCCN1CCN(Cc2ccc(C(=O)Nc3ccc(Cl)cc3)cc2)CC1,14% (inactive),48% (inactive),-2% (inactive),94% (active),inactive,inactive,inactive,inactive
CCCN1CCN(c2ccc(NS(=O)(=O)c3ccc(C(=O)Nc4ccc(Cl)cc4)cc3)cc2)CC1,50% (active),4% (inactive),-4% (inactive),100% (active),inactive,inactive,inactive,inactive
CCC(C)(C)c1ccc(Oc2ccc(NC(=O)Nc3ccc(Cl)c(Cl)c3)cc2)cc1,97% (active),13% (inactive),-1% (inactive),98% (active),inactive,inactive,inactive,inactive
COc1ccc(C2CC(=O)C3=C(C2)NC(C)=C(C(=O)OC(C)C)C3c2ccccc2F)cc1OC (stereo not drawn),99% (active),14% (inactive),0% (inactive),100% (active),inactive,inactive,inactive,inactive
O=C(N[C@@H](CC1CCCCC1)C(=O)NCCN1CCCC1)c1ccc(O)c(-c2ccc(Cl)c(Cl)c2)c1,99% (active),16% (inactive),2% (inactive),99% (active),inactive,inactive,inactive,inactive
c1ccc2c(NCCCCCCCCNc3ccnc4ccccc34)ccnc2c1,35% (inactive),57% (active),-1% (inactive),101% (active),inactive,inactive,inactive,inactive
C=CCOC(=O)N1CCC(CNCc2cccc(-c3cccc(-c4nc5c(C)cccc5[nH]4)c3)c2)C1 (stereo not drawn),69% (active),22% (inactive),-2% (inactive),102% (active),inactive,inactive,inactive,inactive
COc1cccc(C(C)(C)NC[C@@H](O)[C@H](Cc2ccccc2)NC(=O)c2cc(C3CCCC3)cc(N3CCCCS3(=O)=O)c2F)c1,99% (active),16% (inactive),7% (inactive),99% (active),inactive,inactive,inactive,inactive
COc1cccc(CNC(=O)c2cc(CNCc3ccccc3)ccc2-c2cccc(CNCc3ccc(-c4ccccc4)cc3)c2)c1,15% (inactive),22% (inactive),8% (inactive),95% (active),inactive,inactive,inactive,inactive
Oc1cc(Nc2ccnc3cc(-c4ccc(CN5CCCCC5)o4)c(Cl)cc23)c(Cl)cc1F,64% (active),-10% (inactive),-5% (inactive),102% (active),inactive,inactive,inactive,inactive
CCNc1cc(C(=O)N[C@@H](Cc2ccco2)[C@H](O)CNC2CCCCC2)cc(N2CCCCS2(=O)=O)c1,57% (active),14% (inactive),3% (inactive),91% (active),inactive,inactive,inactive,inactive
COc1ccc2nccc(NN=Cc3ccccc3)c2c1,99% (active),-2% (inactive),-1% (inactive),101% (active),inactive,inactive,inactive,inactive
CN(CCC(O)c1ccc(Cl)c(Cl)c1)C[C@H]1C[C@@H]1C(=O)c1ccccc1 (stereo partly drawn),96% (active),11% (inactive),-3% (inactive),98% (active),inactive,inactive,inactive,inactive
COc1cc(NC(=O)N2CCOC(CCN3CCC(c4ccccc4)CC3)(c3ccc(Cl)c(Cl)c3)C2)cc(OC)c1 (stereo not drawn),73% (active),12% (inactive),0% (inactive),93% (active),inactive,inactive,inactive,inactive
CN(Cc1cccc(F)c1)C1CCN(c2cc(NC(=O)c3ccc(F)cc3)ccn2)C1 (stereo not drawn),14% (inactive),7% (inactive),-3% (inactive),83% (active),inactive,inactive,inactive,inactive
CCCNCc1ccc(-c2ccc(CN(CCOC)C(=O)/C=C/c3ccccc3C)cc2)nc1,39% (inactive),13% (inactive),2% (inactive),95% (active),inactive,inactive,inactive,inactive
